This note sets out measurements from ChEMBL document CHEMBL3988442, “University of Dundee, Small-Polar-MMV Screening Library” (2021).

For part of these data: Entries with a potency or affinity are not part of this list.

Parameters in all cases: scale not given: direction of the effect not stated beside the values
Test [1] addresses Protein translocase subunit SecA (Escherichia coli (strain K12)) (UniProt P10408). Put plainly: Assay to Identify E. coli SecA ATPase Inhibitors. Type of test: functional. Conditions: 30 µM.
Test [2] addresses T1, Ubiquitin-activating enzyme e1, putative (Leishmania donovani (strain BPK282A1)) (UniProt E9BSI1).
T1 sequence (whole entry): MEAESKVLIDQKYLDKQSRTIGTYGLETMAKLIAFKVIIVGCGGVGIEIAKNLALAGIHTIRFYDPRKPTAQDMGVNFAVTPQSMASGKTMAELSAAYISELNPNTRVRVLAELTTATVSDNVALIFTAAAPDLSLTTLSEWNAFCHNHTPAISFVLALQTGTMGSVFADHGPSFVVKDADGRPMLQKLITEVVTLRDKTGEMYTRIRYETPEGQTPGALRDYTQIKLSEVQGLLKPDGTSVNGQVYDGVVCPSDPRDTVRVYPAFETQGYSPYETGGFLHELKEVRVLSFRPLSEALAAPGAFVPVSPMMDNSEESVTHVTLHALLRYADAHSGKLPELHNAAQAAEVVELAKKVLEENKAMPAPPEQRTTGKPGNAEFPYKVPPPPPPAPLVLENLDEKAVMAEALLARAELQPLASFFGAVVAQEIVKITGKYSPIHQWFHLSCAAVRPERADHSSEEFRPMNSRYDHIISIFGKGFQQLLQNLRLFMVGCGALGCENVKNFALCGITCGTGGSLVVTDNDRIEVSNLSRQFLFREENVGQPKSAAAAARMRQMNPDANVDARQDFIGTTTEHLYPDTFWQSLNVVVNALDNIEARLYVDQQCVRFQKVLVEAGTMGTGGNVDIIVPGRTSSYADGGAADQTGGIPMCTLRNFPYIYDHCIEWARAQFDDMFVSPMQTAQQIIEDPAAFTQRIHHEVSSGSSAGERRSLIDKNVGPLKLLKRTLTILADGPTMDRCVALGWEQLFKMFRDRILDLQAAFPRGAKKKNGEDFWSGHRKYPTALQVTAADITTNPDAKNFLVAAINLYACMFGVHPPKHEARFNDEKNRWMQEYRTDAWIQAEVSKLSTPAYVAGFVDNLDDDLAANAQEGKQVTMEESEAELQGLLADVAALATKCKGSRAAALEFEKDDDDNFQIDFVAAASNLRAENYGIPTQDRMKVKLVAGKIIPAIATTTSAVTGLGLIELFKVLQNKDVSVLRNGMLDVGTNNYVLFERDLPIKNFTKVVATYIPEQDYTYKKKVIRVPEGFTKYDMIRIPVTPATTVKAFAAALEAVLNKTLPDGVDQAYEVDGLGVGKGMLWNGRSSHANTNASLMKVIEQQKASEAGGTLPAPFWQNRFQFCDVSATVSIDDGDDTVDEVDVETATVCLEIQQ
Put plainly: Leishmania donovani Ubiquitin Activating Enzyme (LdE1). Type of test: functional. Conditions: 30 µM.

The target of test [3] is AMP-activated protein kinase, AMPK (Homo sapiens) (UniProt P54646+O43741+P54619+Q9UGJ0+Q9Y478+Q13131+Q9UGI9). Briefly: AMP-dependent Kinase enzyme assay. An in vitro enzyme assay that detects ADP turnover that is directly proportional to AMPK activity. This uses naive AMPK that is activated during the assay with MK-8722. Type of test: functional. The conditions noted are these: 30 µM.

Test [4] addresses Sialic acid-binding Ig-like lectin 9 (Homo sapiens) (UniProt Q9Y336). Briefly: Hs-Siglec9 ALPHAscreen SOP 20170721. The conditions noted are these: 10 µM. (In Alpha technology, singlet oxygen from a donor bead excites a nearby acceptor bead.)
For test [5], the system named is Trypanosoma cruzi. Put plainly: Trypanosoma cruzi phosphomannomutase and mannose-1-phosphate guanylyltransferase assay. Conditions: 10 µM. It counts as functional.
Test [6] concerns the target T2, Arginase-2, mitochondrial (Homo sapiens) (UniProt P78540).
T2 sequence (whole entry): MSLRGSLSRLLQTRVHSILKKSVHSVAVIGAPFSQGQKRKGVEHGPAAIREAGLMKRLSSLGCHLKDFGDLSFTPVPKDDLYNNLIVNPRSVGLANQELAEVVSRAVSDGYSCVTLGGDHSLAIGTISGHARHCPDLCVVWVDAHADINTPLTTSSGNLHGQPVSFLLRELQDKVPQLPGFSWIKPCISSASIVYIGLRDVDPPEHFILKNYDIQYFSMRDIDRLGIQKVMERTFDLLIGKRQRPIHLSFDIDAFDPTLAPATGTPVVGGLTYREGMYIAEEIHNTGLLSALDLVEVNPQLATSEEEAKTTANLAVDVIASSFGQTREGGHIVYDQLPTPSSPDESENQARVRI
Put plainly: in vitro enzyme assay to detect the production of urea directly proportional to the activity of Arginase II. Note: in the data most compounds retested in dose-response had high values. Type of test: functional. The conditions noted are these: 33.3 µM.

For test [7], the target named is T3, Proteasome subunit beta (Trypanosoma cruzi) (UniProt O96673).
T3 sequence (whole entry): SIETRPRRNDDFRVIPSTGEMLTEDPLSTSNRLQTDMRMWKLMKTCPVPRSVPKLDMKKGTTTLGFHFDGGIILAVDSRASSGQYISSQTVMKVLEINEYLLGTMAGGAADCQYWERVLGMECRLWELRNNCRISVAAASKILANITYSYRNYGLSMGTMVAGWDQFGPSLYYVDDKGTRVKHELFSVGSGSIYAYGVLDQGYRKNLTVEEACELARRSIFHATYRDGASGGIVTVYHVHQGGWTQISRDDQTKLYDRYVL
Briefly: Trypanosoma cruzi proteasome chymotrypsin-like activity (TcProtChymo) assay. Note: in the data most compounds retested in dose-response had high values. It counts as functional. Conditions: 9.37 µM.

For test [8], the species on record is Homo sapiens. Briefly: To identify inhibition of the IFN signalling (Jak-Stat) pathway via expression of an eGFP reporter gene under the control of an IFN-stimulated response element (ISRE) containing MxA promoter. Conditions: 30 µM. It counts as functional. In general terms: A reporter such as luciferase makes a cellular process visible.
In test [9] the target is T4, Tyrosyl-tRNA synthetase, putative (Trypanosoma cruzi (strain CL Brener)) (UniProt Q4DSP6).
T4 sequence (whole entry): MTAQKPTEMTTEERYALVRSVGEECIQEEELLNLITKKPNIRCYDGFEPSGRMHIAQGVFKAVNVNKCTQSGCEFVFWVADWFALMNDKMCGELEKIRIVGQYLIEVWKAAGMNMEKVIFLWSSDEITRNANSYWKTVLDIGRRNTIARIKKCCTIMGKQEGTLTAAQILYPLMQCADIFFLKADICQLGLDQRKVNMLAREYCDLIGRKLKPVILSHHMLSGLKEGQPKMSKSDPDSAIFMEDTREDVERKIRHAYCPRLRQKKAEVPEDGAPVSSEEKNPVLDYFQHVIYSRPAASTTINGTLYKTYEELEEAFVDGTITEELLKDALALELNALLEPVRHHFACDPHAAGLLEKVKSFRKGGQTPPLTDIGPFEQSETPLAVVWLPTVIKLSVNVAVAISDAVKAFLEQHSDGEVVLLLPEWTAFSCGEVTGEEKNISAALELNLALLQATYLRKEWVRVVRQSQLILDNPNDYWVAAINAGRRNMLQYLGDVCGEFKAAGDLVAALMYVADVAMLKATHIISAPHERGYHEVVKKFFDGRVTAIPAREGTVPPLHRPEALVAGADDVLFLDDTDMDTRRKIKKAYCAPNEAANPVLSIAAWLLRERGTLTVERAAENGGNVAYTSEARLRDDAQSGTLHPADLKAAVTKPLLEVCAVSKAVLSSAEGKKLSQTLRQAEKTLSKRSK
Put plainly: Trypanosoma cruzi tyrosyl tRNA synthetase (TcYRS) _High Tyrosine SOP. Note: in the data most compounds retested in dose-response had high values. Conditions: 30 µM. Type of test: functional.

In test [10] the target is T4, Tyrosyl-tRNA synthetase, putative (Trypanosoma cruzi (strain CL Brener)). Put plainly: Trypanosoma cruzi tyrosyl tRNA synthetase (TcYRS) SOP. Conditions: 30 µM. It counts as functional.
Test [11] addresses Chromo domain-containing protein 1 (Saccharomyces cerevisiae (strain ATCC 204508 / S288c) (Baker's yeast)) (UniProt P32657). Put plainly: ScCHD-1 Enzyme Inhibition Assay. Note: in the data most compounds retested in dose-response had high values. It counts as functional. Conditions: 30 µM.

Chain of Protein translocase subunit SecA (Escherichia coli (strain K12)) (P10408 whole entry): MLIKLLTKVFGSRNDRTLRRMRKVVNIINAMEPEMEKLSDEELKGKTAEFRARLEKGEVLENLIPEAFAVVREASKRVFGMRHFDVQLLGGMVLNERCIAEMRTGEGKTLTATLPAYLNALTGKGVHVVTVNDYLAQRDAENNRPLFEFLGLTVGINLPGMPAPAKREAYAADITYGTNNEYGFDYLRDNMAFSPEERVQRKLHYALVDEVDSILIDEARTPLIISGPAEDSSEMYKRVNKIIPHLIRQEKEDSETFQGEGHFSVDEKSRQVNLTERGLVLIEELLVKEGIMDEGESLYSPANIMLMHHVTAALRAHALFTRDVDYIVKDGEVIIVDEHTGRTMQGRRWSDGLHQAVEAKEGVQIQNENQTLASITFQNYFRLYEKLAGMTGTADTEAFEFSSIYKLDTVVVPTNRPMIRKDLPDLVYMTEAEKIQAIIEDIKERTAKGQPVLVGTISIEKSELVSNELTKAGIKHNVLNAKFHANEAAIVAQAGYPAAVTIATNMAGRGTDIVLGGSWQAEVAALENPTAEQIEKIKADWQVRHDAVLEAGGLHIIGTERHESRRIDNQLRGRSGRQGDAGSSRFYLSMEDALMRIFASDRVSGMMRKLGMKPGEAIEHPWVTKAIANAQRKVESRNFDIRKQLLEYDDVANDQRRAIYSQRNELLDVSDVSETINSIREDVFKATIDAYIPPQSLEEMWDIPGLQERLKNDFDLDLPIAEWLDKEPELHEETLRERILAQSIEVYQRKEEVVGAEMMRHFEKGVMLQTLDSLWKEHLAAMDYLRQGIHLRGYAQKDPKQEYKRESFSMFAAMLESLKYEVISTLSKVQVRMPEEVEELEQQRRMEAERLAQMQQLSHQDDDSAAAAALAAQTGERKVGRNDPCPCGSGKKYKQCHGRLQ
Chain of Chromo domain-containing protein 1 (Saccharomyces cerevisiae (strain ATCC 204508 / S288c) (Baker's yeast)) (P32657 whole entry, the tested form may be a part): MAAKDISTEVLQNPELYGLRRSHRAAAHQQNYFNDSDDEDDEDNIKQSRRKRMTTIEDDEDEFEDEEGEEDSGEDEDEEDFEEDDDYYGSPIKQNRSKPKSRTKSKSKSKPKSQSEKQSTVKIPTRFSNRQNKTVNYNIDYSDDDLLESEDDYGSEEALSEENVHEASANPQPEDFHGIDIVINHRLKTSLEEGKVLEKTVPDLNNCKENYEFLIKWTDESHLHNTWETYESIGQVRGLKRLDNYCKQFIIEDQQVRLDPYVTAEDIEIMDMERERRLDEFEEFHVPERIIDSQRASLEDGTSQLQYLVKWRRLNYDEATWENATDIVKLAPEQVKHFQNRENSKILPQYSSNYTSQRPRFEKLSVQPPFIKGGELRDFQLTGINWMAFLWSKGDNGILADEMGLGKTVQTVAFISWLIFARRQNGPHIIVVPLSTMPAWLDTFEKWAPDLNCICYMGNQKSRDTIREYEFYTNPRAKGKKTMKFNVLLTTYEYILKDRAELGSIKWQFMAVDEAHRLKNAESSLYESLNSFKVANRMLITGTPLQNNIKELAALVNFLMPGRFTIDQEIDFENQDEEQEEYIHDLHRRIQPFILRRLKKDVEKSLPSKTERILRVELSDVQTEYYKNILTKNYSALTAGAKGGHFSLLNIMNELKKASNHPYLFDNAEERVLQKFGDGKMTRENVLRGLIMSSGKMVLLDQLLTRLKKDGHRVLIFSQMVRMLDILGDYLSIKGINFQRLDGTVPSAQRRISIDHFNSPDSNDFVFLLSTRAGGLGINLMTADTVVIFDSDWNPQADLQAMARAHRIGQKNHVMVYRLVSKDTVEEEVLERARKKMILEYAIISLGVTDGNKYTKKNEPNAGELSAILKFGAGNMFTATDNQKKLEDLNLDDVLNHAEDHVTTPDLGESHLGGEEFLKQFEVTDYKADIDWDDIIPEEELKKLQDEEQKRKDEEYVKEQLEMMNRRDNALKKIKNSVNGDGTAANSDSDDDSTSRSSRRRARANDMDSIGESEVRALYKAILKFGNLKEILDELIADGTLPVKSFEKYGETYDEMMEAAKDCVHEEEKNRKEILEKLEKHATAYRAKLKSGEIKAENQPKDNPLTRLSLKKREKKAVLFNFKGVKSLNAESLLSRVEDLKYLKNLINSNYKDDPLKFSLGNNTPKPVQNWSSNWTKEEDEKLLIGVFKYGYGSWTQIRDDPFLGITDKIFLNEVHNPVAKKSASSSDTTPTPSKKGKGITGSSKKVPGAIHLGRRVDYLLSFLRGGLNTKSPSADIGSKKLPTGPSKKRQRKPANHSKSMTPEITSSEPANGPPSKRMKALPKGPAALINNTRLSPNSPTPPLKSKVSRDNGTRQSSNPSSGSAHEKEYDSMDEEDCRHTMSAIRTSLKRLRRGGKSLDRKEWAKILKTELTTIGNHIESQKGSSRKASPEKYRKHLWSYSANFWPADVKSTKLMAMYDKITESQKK
Chain of Sialic acid-binding Ig-like lectin 9 (Homo sapiens) (Q9Y336 whole entry): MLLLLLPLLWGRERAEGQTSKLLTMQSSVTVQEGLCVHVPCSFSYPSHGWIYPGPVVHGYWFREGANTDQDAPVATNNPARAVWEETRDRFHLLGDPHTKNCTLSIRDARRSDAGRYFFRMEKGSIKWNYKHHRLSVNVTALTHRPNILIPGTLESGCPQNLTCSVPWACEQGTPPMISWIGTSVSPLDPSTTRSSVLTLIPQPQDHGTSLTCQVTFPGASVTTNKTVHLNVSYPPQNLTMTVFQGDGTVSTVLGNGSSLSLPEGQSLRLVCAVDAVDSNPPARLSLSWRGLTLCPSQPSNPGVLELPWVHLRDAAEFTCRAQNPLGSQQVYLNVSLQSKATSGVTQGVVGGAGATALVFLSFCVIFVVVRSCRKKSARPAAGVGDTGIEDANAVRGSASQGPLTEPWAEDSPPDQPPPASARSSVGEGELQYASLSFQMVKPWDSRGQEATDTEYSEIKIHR

Take `COCC(=O)N1CCC(c2noc3nc(C)cc(C(F)(F)F)c23)CC1`: the Percent Effect in test [1] was -6.46%; in test [2], 4.05%; in [3], 9.11%; in [4] it was -5.57%; in [5], -2.37%; in test [6] it was -7.66%. Further, the Percent Effect is 13.9% in test [7]; 21.4% in test [8]; -2.15% in test [9]; -1.3% in [10]; -1.78% in test [11].

With `Cc1cc(-c2cnc(NC3CC3)nc2-c2ccc(C)o2)on1`, the Percent Effect in test [1] is -1.85%; in [2], 13.3%; in test [3] it was 55.8%; in [4], 7.93%; in test [5] it was 3.54%; in test [6], -0.233%. The Percent Effect in test [7] is 2.56%; in [8], 20.4%; in test [9] it was 2.13%; in [10], 14.1%; in test [11], -7.02%.

In the case of `CCn1cc(NC(=O)NCC(C)O)cn1` (centres undefined), the Percent Effect in [1] was -0.762%; in test [2], 17.7%; in test [3], -8.6%; in test [4], -3.54%; in [5], -0.85%; in test [6] it was 4.18%. Besides, the Percent Effect in test [7] was 5.65%; in [8], 1.36%; in [9] it was 8.37%; in test [10] it was -24.1%; in test [11], -7.2%.

As for `c1cnc(N2CCOC3(CCN(CC4CCCCC4)CC3)C2)nc1`, the Percent Effect is 0.617% in [1]; 13.3% in [2]; 14.1% in test [3]; -0.802% in test [4]; -5.12% in [5]; -2.1% in test [6]. Moreover, the Percent Effect is 14.7% in test [7]; 10.1% in test [8]; 5.32% in [9]; 11.5% in test [10]; -3.47% in test [11].

`c1cnc(-c2cnc(N3CCSCC3)nc2C2CC2)cn1`: the Percent Effect in [1] is -4.23%; in [2], 2.67%; in [3] it was 12.3%; in test [4] it was 6.16%; in test [5], -3.94%; in [6], -0.699%. Moreover, the Percent Effect is 3.44% in test [7]; 16% in test [8]; 1.06% in [9]; 8.97% in test [10]; -0.826% in test [11].

As to `CC(C)N(CC(N)=O)Cc1csc(Cc2ccccc2)n1`, the Percent Effect in [1] is -3.88%; in [2] it was 12.7%; in test [3] it was 0.223%; in [4], -4.46%; in [5], -6.7%; in test [6], 0%. In addition, the Percent Effect in test [7] was 5.82%; in test [8] it was 41.7%; in test [9] it was -1.48%; in test [10], 11.4%; in test [11] it was -6.32%.

On to `CCc1nnc2n1CCN(C(=O)c1csc(-c3cnn(C)c3)n1)C2`, for which the Percent Effect is -4.14% in test [1]; 12.5% in test [2]; -3.73% in test [3]; 15.8% in test [4]; 4.96% in test [5]; 8.39% in test [6]. The Percent Effect in [7] is 15.1%; in [8], 0.753%; in [9], 3.16%; in [10], 7.69%; in [11], -5.68%.

For the compound `CCn1c(C(=O)N2CCN(C(=O)NC(C)C)CC2)cc2ccccc21`, the Percent Effect was -9.42% in test [1]; 2.6% in [2]; 5.86% in [3]; -4.68% in test [4]; -3.37% in test [5]; 0.356% in [6]. Further, the Percent Effect in [7] was 6.93%; in test [8], 14.7%; in test [9], 0%; in test [10], 0%; in test [11], -7.12%.

With `Oc1ccc(N2CCN(Cc3cc4c(cc3Br)OCCO4)CC2)cc1`, the Percent Effect in test [1] was -0.859%; in test [2], -9.72%; in test [3] it was 44.8%; in [4], 3.01%; in [5], -1.07%; in test [6], -2.21%. In addition, the Percent Effect is 13.2% in test [7]; 27.4% in test [8]; 9.47% in test [9]; 10.3% in test [10]; -3.02% in test [11].
